FLuc counter: inhibits or activates purified firefly luciferase, miR-21 counter-screen; Potency, µM (doses to about 57.5 µM), usual class: inhibitors; P08659; 6.9% of 360,000 active; purified FLuc, Km substrates, luminescence inhibition; further: nearly all actives have a fitted effect of over 55% in size
Target sequence (P08659 whole entry, looked up): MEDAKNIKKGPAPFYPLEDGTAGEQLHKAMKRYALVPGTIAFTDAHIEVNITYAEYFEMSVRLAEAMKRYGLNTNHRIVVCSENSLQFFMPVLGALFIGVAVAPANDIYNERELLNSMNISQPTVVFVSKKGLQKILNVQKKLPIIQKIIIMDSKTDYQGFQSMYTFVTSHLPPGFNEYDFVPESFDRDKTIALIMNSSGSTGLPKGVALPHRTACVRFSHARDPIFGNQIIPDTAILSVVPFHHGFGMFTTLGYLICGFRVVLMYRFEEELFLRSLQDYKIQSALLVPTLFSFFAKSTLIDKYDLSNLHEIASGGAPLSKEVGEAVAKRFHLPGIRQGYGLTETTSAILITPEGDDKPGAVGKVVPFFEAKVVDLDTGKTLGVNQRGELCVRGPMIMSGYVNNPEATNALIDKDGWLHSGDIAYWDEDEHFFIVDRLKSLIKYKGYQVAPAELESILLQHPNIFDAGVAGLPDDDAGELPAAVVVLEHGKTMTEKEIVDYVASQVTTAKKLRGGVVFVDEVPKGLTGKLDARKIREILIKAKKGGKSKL
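Purified P. pyralis luciferase (10nM final) with 10uM D-luciferin and 10uM ATP (Km levels) in 50mM Tris acetate pH 7.5, 10mM Mg acetate, 0.01% Tween-20, 0.05% BSA; qHTS 6-point titration, ~60 µM downward; luminescence read.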
Rab9 promoter act: Rab9 promoter activation. Huh7 Rab9 promoter-luciferase reporter, luminescence, 24 h. Potency, µM (top dose mostly 9.22 µM), usual class: activators. 2.8% of 320,000 active. AID 485297; further: nearly all actives have a fitted effect of over 60% in size
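Steps: seed 1500 Huh7 Rab9-luc cells per well, rest 2 h at 37 °C; add compound in DMSO; incubate 24 h; add luciferase reagent, 10 min ambient; read luminescence.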
SMN2 splice enh: enhancers of SMN2 splice variant expression. Potency, µM (highest dose often 46.1 µM), most hits filed as activators. 2.8% of 210,000 active. HEK293 SMN2-luciferase splicing reporter, luminescence, 30-36 h; further: nearly all actives have a fitted effect of over 55% in size
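HEK293 cells carry an SMN2 […]–luciferase reporter in which exon 7 inclusion puts luciferase in frame. Cells were plated 10-12 h before compound addition, then incubated 30-36 h at 37C. ONE-Glo luminescence was read; sodium butyrate at 4.5 mM final served as control.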
Luc counter: Kinase-Glo luciferase inhibition (counter-screen); Potency, µM (doses to about 38.3 µM), usual class: inhibitors; Kinase-Glo luciferase, ATP luminescence, 8 min; AID 1379; 0.28% of 200,000 active; further: nearly all actives have a fitted effect of over 60% in size
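Inhibition of Kinase-Glo luciferase light generation was assessed at 10 uM ATP in pH 7.2 imidazole buffer, with luminescence measured after eight minutes at ambient temperature.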
ELG1 genotoxic: inducers of genotoxicity in HEK293T ELG1-luciferase cells; AID 504466; Potency, µM (titrated, usually from 46 µM), usual class: activators; HEK293T ELG1-luciferase reporter, luminescence, 16 h; 1.3% of 330,000 active; further: nearly all actives have a fitted effect of over 60% in size
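Step 1: seed 2,000 HEK293T ELG1-luciferase cells per well. Step 2: add compound or DMSO, incubate 16 hr at 37 °C. Step 3: ONE-Glo, 30 min at room temperature, read luminescence.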
NPC1 promoter act: activates the NPC1 promoter. Huh7 NPC1 promoter luciferase reporter, 24 h. Potency, µM (highest dose often 9.22 µM), usual class: activators. 2.4% of 320,000 active. AID 485313; further: nearly all actives have a fitted effect of over 60% in size
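Luminescence read-out of NPC1 promoter-driven luciferase in stably transfected Huh7 cells; compounds delivered in DMSO and left 24 h at 37C, 5% CO2, qHTS titration format.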
A number is an active result; - = inactive; ? = inconclusive; . = not tested or not shown; [ ] = dose if it differs, or a comment. Sampled rows, rich in hits. Any-hit rate of the full collection: about 7.4%. The call rests on the fitted dose curve; in most records, active means well fitted curve in the direction sought with a large enough effect; inconclusive means small, poorly fitted or top-dose-only effect, or another doubt; inactive means no such curve, though single readings can be large; an effect the other way counts as inactive or inconclusive.

SMILES | FLuc counter | Rab9 promoter act | SMN2 splice enh | Luc counter | ELG1 genotoxic | NPC1 promoter act
COc1cccc(Nc2nc(-c3cccnc3)cs2)c1 | 4.8µM | ? | . | . | ? | ?
COC(=O)c1ccc(CNC(=O)Cn2cnc3c(OCc4ccccc4)ncnc32)cc1 | . | . | . | . | - | .
O=C(CSc1nnc(NC(=O)c2ccccc2F)s1)NC1CC1 | 15µM | ? | . | . | - | ?
O=C(OCC(=O)N1CCN(C(=O)c2ccco2)CC1)c1cc(-c2ccc(F)cc2)nc2ccccc12 | 11µM | - | - | - | - | -
COc1cc2cc(C)c(SCC(=O)N3CCN(C(=O)c4ccco4)CC3)nc2cc1OC | - | - | . | . | - | -
COc1ccc(NC(=S)N/C(=N/CS(=O)(=O)c2ccccc2)c2ccccc2)cc1 | 2.7µM | ? | - | - | ? | 2.8µM
CCCn1nnc(NC(=O)c2cccc(Cl)c2)n1 | - | - | ? | - | - | -
Cc1ccc(SC/C(O)=C(\C#N)c2nc3ccccc3s2)cc1 | ? | - | - | - | - | -
Nc1c(C(=O)c2ccccc2)sc2nsc(SCCN3CCOCC3)c12 | 21µM | ? | . | . | - | ?
Cc1ccc2nc(NC(=O)c3ccc4c(c3)OCO4)sc2c1 | 0.95µM | 1.1µM | 11µM | - | - | 1.6µM
O=C(O)CSc1nc(-c2ccc(Cl)cc2)nc2c1oc1ccccc12 | ? | - | - | - | - | -
COc1ccc(/C=N/N2CCN(c3ccccc3OC)CC2)cc1OC | ? | - | - | - | ? | -
O=C(NCCCN1CCCC1=O)c1cn(-c2ccccc2)nc1-c1ccccc1 | 11µM | - | . | . | - | -
Cc1noc(C)c1CN1C(=O)c2ccccc2C1=O | - | - | . | . | - | -
COc1ccc(OC)c(Nc2nc(-c3sc(N)nc3C)cs2)c1 | - | - | - | - | - | -
CCn1c(-c2cc(-c3ccc(C)cc3)nc3ccccc23)n[nH]c1=S | 6.7µM | - | - | - | - | -
CN(C)c1ccc(/C=C/C(=O)c2ccc3c(c2)OCO3)cc1 | 2.7µM | ? | . | . | ? | ?
Cc1ccc(C(=O)N/N=C\C=C\c2ccccc2[N+](=O)[O-])cn1 | - | - | - | - | - | -
Cc1ccc(/C=N/Nc2ncnc3nc[nH]c23)cc1 | 9.5µM | 1.6µM | . | . | ? | 2.8µM
Cc1ccccc1-c1nc2cc(Cl)ccc2o1 | 2.13µM | ? | . | . | ? | ?
CCOC(=O)C1CCN(C(=O)CC(C)c2ccccc2)CC1 (stereo not drawn) | - | . | - | - | . | .
CCOc1ccccc1NC(=O)Nc1ccc(OC)nc1 | ? | - | . | . | - | -
CCOc1ccccc1C(=O)OCC(=O)NCCNC(=O)COC(=O)c1ccccc1OCC | - | - | . | . | - | -
Clc1ccc(-c2csc(N/N=C/c3cccnc3)n2)c(Cl)c1 | - | - | - | - | - | -
COc1ccc(-c2nnc(-c3cc4c(ccc5ccccc54)oc3=O)o2)cc1 | - | - | - | - | - | -
SMILES | FLuc counter | Rab9 promoter act | SMN2 splice enh | Luc counter | ELG1 genotoxic | NPC1 promoter act
COC(=O)C(C)Sc1ncnc2c1nnn2-c1ccc(F)cc1 (stereo not drawn) | 8.5µM | - | - | - | ? | ?
CCc1cccc(NC(=O)CCn2nc(C)cc2C)c1 | - | . | . | . | . | .
COc1ccc(CSc2nc3ccncc3n2Cc2nc(-c3ccc(OC)c(OC)c3)oc2C)cc1 | 4.78µM | . | ? | . | . | .
C/C(=N/Nc1ncc(Br)cn1)c1ccc(Br)cc1 | - | - | . | . | - | -
CC(C)(C)C(=O)Nc1ccc(C(=O)Nc2cccc(Oc3ccc(C(=O)O)c(C(=O)O)c3)c2)cc1 | 1.5µM | - | . | . | - | -
O=C(NCc1ccc(Cl)cc1)C1CCN(C(=O)c2ccc(Cl)cc2)CC1 | - | - | . | . | - | -
COc1cc2ccccc2cc1C(=O)Nc1ccc(Br)cn1 | ? | 1.8µM | . | . | ? | 1.6µM
O=C1C=C(Nc2ccccc2)C(=O)c2ccccc21 | 3.4µM | 1µM | 13µM | - | - | 1.8µM
